# Assay results as given in PubChem BioAssay (Tox21).
# Inconclusive results are not listed. Activity calls are given as the source filed them. Calls follow the shape of the dose curve; as a rule, active = well fitted cell-killing curve with a large enough effect in the repeat runs; inconclusive = weak or mixed curves, or effect the other way; inactive = no such curve, though single readings can be large or run the other way.
# Test: qHTS assay to identify small molecule agonists of the farnesoid-X-receptor (FXR) signaling pathway - cell viability counter screen (AID 743218); also: nearly all actives have a fitted effect of over 45% in size
# Conditions: FXR-bla HEK293T viability, CellTiter-Glo luminescence, 16 h; series mostly up to 62.6 µM
# Description: U.S. Tox21 Program National Center for Advancing Translational Sciences [NCATS] NIH Chemical Genomics Center [NCGC] U.S. Environmental Protection Agency [EPA] National Institutes of Environmental Health Sciences [NIEHS] National Toxicology Program [NTP] U.S. Food and Drug Administration [FDA] Tox21 Assay Overview: The farnesoid-X-receptor (FXR), a nuclear hormone receptor, is highly expressed in liver, intestine, kidney and adrenal cortex. Natural ligands of FXR are the bile acids (Cholic acid, Chenodeoxy cholic acid etc). FXR is an important regulator of diverse metabolic pathways, including the bile acid homeostasis, lipid and glucose metabolisms. FXR regulates the expression of target genes by binding either as a monomer or as a heterodimer with the retinoid X receptor (RXR). Numerous studies have reported that FXR exerts protective function during cholestasis, diabetes, liver regeneration, and cancer. To identify compounds that activate FXR signaling, GeneBLAzer FXR-UAS-bla HEK 293T cell line (Invitrogen, Carlsbad, CA) containing a beta-lactamase reporter gene under the control of a UAS response element was used to screen the Tox21 10K compound library. The cytotoxicity of the Tox21 compound library against the FXR-bla cell line was tested in parallel by measuring the cell viability using CellTiter-Glo assay in the same wells.
# Tox21 Assay Protocol Summary: FXR-bla cells were dispensed at 5000 cells/5uL/well in 1536-well black wall/clear bottom plates using a Multidrop Combi (Thermo Fisher Scientific, Waltham, MA) dispenser. After the assay plates were incubated at 37 C and 5% CO2 for 5 h, 23 nL of compounds dissolved in DMSO, positive controls or DMSO only was transferred to the assay plate by a Pintool station (Kalypsys, San Diego, CA). The assay plates were incubated at 37C for 16 h. After 1 uL of LiveBLAzerTM B/G FRET substrate was added using a Bioraptr Flying Reagent Dispenser (FRD) workstation (Beckman Coulter, Indianapolis, IN), the plates were incubated at room temperature for 2 h, and fluorescence intensity was measured by an Envision plate reader (PerkinElmer, Shelton, CT). For cell viability readout that measures cytotoxicity, 4uL/well of CellTiter-Glo reagent was added into the assay plates using a Bioraptr FRD. After 30 min incubation at room temperature, the luminescence intensity in the plates was measured using a ViewLux plate reader (PerkinElmer).
row,SMILES,outcome
1,CC(Oc1cc(Cl)ccc1Cl)C(=O)O (stereo not given),inactive
2,O=C1OCCO1,inactive
3,O=Cc1ccccc1Cl,inactive
4,CC(O)CC(C)O (stereo not given),inactive
5,CC1CC(=O)CC(C)(C)C1 (stereo not given),inactive
6,COC(=O)/C=C\C(=O)O,inactive
7,CCOC(CN1CCN(CC(C)C(=O)c2ccccc2)CC1)c1ccccc1 (stereo not given),inactive
8,[O-][n+]1cccc(/C(Cl)=N/OC[C@@H](O)CN2CCCCC2)c1,inactive
9,CCC(=O)Oc1ccc2c(c1)CC[C@@H]1[C@@H]2CC[C@@]2(C)[C@H]1C[C@@H](OC(=O)CC)[C@@H]2OC(=O)CC,inactive
10,O=C(O)c1cc2ccccc2nc1C(=O)O,inactive
11,CCOC(=O)CC1(C)OCC(C)O1 (stereo not given),inactive
12,CC(C)C1OCCN1CCOC(=O)NCCCCCCNC(=O)OCCN1CCOC1C(C)C (stereo not given),inactive
13,O=C(O)CCCCCC(=O)O,inactive
14,C[C@@H](O)C(=O)O,inactive
15,Cc1cccc(Cl)c1,inactive
16,CCC(=O)c1c(O)cc(O)cc1O,inactive
17,CC(C)CO,inactive
18,OC1OCCOC1O (stereo not given),inactive
19,CC(=O)O[C@@H]1CC2CCC1(C)C2(C)C (stereo not given in full),inactive
20,CCCC(CC)c1ccccc1 (stereo not given),inactive

row,SMILES,outcome
1,CCC/C=C(\C=O)CC,inactive
2,O=C=NCC1CCCC(CN=C=O)C1 (stereo not given),inactive
3,CC(=O)Nc1ccc(OC(=O)c2ccccc2OC(C)=O)cc1,inactive
4,CCCCSCCCC,inactive
5,CN(C)CCOC(=O)C(c1ccccc1)C1(O)CCCC1 (stereo not given),inactive
6,CC1(C)[C@H]2CC[C@](C)(C2)[C@H]1O,inactive
7,CC(=O)c1cc(C)oc1C,inactive
8,COc1cc2c(cc1OC)C(=O)C(CC1CCN(Cc3ccccc3)CC1)C2 (stereo not given),inactive
9,Cc1cc(C)c(C(=O)O)c(C)c1,inactive
10,CC(C)Cn1cnc2c1c(=O)n(C)c(=O)n2C,inactive
11,CN(C)C(C)(C)CO,inactive
12,CC(=O)C1C(=O)C=C(C)OC1=O (stereo not given),inactive
13,CO/N=C(/C(=O)N[C@@H]1C(=O)N2C(C(=O)[O-])=C(C[n+]3ccn4ncccc43)CS[C@H]12)c1nsc(N)n1,inactive
14,C=CCCCC,inactive
15,CCCCCCC1(C)CCC(=O)O1 (stereo not given),inactive
16,CC(C)CCOC(=O)c1ccccc1,inactive
17,CN(C)CCCO[C@@H]1[C@H]2OC(C)(C)O[C@H]2O[C@@H]1C(O)CO (stereo not given in full),inactive
18,O=C1CCCCO1,inactive
19,CC(C)C[C@@H]1[C@H](c2ccccc2)OC(=O)N1CCCN1CCCCCC1,inactive
20,c1ccc2cnccc2c1,inactive
